Pf growth 48h: Primary qHTS for delayed death inhibitors of the malarial parasite plastid, 48 hour incubation; Potency, µM (highest dose often 28.7 µM), most hits filed as inhibitors; actives 5.9% (n = 310,000); P. falciparum luciferase growth in erythrocytes, 48 h; AID 504832, 2011
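In quantitative HTS format, infected erythrocytes bearing luciferase-reporter parasites were treated for a single generation at 37 C. Luminescence after adding detection reagent served as the growth measure.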
Sm TGR block: qHTS Assay for the Inhibitors of Schistosoma Mansoni Peroxiredoxins; Schistosoma mansoni thioredoxin glutathione reductase (TGR), Q962Y6; purified TGR, DTNB reduction, TNB absorbance 405 nm; Potency, µM (top dose mostly 114 µM), hits mostly inhibitors; actives 3% (n = 360,000); AID 485364, 2010; note: nearly all actives have a fitted effect of over 60% in size
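TGR 20 nM + NADPH 100 uM (dispensed conc.), cpd preinc 15 min RT; start with NADPH (500 uM addition) then DTNB (15 mM addition). Kinetic TNB absorbance, 405 nm filter. Four-parameter Hill fit across titration.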
NS1 function inh: qHTS Assay for Inhibitors of Influenza NS1 Protein Function | Potency, µM (highest dose often 46.1 µM) | actives 0.4% (n = 270,000); calls by dose curve; note: actives are rising curves; nearly all actives have a fitted effect of over 50% in size
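In this qHTS, NS1 from influenza A is expressed in budding yeast, where it slows growth. Cells are switched from glucose to 2% galactose medium (pH 6.0, -URA), treated with compound, and growth recovery is read at OD600.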
CHX counter: Cycloheximide Counterscreen for Small Molecule Inhibitors of Shiga Toxin. cell reporter, cycloheximide protein synthesis inhibition counterscreen. max response, %. actives 12% (n = 300,000). AID 2314, 2010; in the data active = max response mostly above about 13%, no sharp cut-off; inactive = mostly below about 14%; note: read at 38.3 µM for the half of the compounds with a filed dose
Shiga inhibitor: A qHTS for Small Molecule Inhibitors of Shiga Toxin | Vero cells, Shiga toxin protein synthesis inhibition reporter | actives 9.2% (n = 290,000) | inhibition, % at 38.7 µM | AID 2315, 2010; in the data active = inhibition mostly above about 28%, no sharp cut-off; inactive = mostly below about 43%
Pf growth 96h: Primary qHTS for delayed death inhibitors of the malarial parasite plastid, 96 hour incubation; P. falciparum luciferase reporter growth, 96 h; Potency, µM (highest dose often 28.7 µM), most hits filed as inhibitors; actives 6.9% (n = 320,000)
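Erythrocytes infected with luciferase-expressing P. falciparum were dispensed at 2% hematocrit and 0.05% parasitemia (final), then incubated with compounds 96 hours at 37 C in 5% CO2. Luminescence after detection reagent addition reported growth.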
Hits are given with their value; 0 = inactive; ? = inconclusive; - = no result given; [ ] = dose if it differs, or a comment. This is a sample that favours compounds with a hit; in the whole collection about 21% have one here. Unless noted, calls come from the whole dose curve; as a rule, active = well fitted curve in the direction sought with a large enough effect; inconclusive = small, poorly fitted or top-dose-only effect, or another doubt; inactive = no such curve, though single readings can be large; an effect the other way counts as inactive or inconclusive.

SMILES | Pf growth 48h | Sm TGR block | NS1 function inh | CHX counter | Shiga inhibitor | Pf growth 96h
COc1ccc(Cc2nnc(NC(=O)c3ccccc3F)s2)cc1 | 0 | 0 | 0 | 20 | 85 | 0
Cc1cc(C)c(OCC(=O)Nc2cccc(O)c2)cc1C | 0 | 0 | 0 | 28 | 59 | 0
CCOc1ccc(-c2nnc(NC(=O)Cc3cc(OC)c(OC)c(OC)c3)o2)cc1 | 0 | 0 | 0 | 17.9 | 72.9 | 0
CC(C)n1cc(CN2CCCC(C(=O)Nc3ccccc3Oc3cccnc3)C2)cn1 (stereo unspecified) | 0 | 0 | 0 | 0 | 0 | 0
COc1ccc(CN2CCCC(CNC(=O)c3ccc(F)cc3)C2)c(F)c1 (stereo unspecified) | 0 | 0 | 0 | 0 | 0 | 1.85µM
COc1cccc(NC(=O)c2ccc3c(c2)CCCC3)c1 | 0 | 0 | 0 | 48.8 | 73.0 | 0
CC1=CC(=O)O[C@@H]1[C@@]1(C)C[C@H]2OC(=O)C[C@H]3[C@@H](C)C(=O)C(O)=C1[C@@]23CO | 13µM | 0 | - | - | - | 15µM
CCOc1ccc(NCc2nc3ccccc3n2CCOc2ccccc2)cc1 | 0 | 0 | 0 | 38 | 61 | 6.6µM
COc1ccc(S(=O)(=O)N2CCc3ccccc32)cc1C(=O)Nc1ccc(C(N)=O)cc1 | ? | 0 | - | - | - | 7.38µM
CCN(CCn1cccn1)C(=O)c1cc(COc2c(F)cccc2F)on1 | 0 | 0 | 0 | 0 | 0 | ?
CCN(CC)CCn1c(SCC(=O)Nc2ccc3c(c2)CCC3)nc2ccccc2c1=O | ? | 0 | - | - | - | 0
CCc1ccc(NC(=S)N(CCN(C)C)C(C)c2ccncc2)cc1 (stereo unspecified) | 0 | 0 | - | 0 | 0 | ?
NC(=O)c1c(NC(=S)Nc2ccccc2)sc2c1CCCC2 | 0 | 0 | 0 | 0 | 0 | 0
CCCc1c(C)c2cc(C)ccc2[nH]c1=O | 0 | 0 | 0 | 0 | 0 | 9.28µM
Cc1cc(N/N=C/c2ccccc2[N+](=O)[O-])nc(-n2nc(C)cc2C)n1 | 0.93µM | 0 | 0 | 0 | 0 | 0.66µM
Cc1occc1-c1nnc(SCc2cc(=O)n3cc(Br)ccc3n2)n1C | 0 | 45µM | 0 | 0 | 0 | ?
COc1ccc(/C(N)=N/OC(=O)c2ccc3c(c2)OCO3)cc1 | ? | ? | 0 | 51.9 | 45.7 | 0
COc1ccc(NS(=O)(=O)c2ccc(OC)c(NC(=O)CNC(=O)c3ccc(OC)cc3)c2)cc1 | ? | 0 | - | - | - | ?
COc1ccc(-n2c(Cc3cccn3C)nnc2SCC(=O)Nc2nc(C)cs2)cc1 | ? | 0 | 0 | 0 | 0 | ?
COC(=O)c1c(NC(=O)c2ccco2)sc2c1CC(C)(C)NC2(C)C | 0 | 0 | 0 | 0 | 0 | 16.5µM
CC(/C=N/NC(=O)c1cc(-c2ccc(C)s2)[nH]n1)=C\c1ccccc1 | 0 | 0 | 0 | 0 | 0 | ?
CCOCCc1nn2c(=O)cc(COC(=O)c3ccccc3NC(=O)c3cccs3)nc2s1 | - | 0 | - | - | - | -
O=C(c1cc(-c2ccccc2)on1)N1CCCC1 | 0 | 0 | 0 | 30 | 149 | -
CCOC(=O)c1cc(-c2ccccc2)nn1Cc1ccccc1 | - | 0 | - | - | - | -
Cc1ccccc1OCCN1C(=O)C(=O)c2cccc(C)c21 | ? | 0 | 0 | 0 | 0 | 0
SMILES | Pf growth 48h | Sm TGR block | NS1 function inh | CHX counter | Shiga inhibitor | Pf growth 96h
COc1ccccc1C(=O)Nc1nc2cc3c(cc2s1)OCCO3 | 0 | 0 | 0 | 34.2 | 60.8 | 0
O=C(NC(=O)c1ccccc1)Nc1ccc(Cl)cn1 | 0 | 0 | 0 | 52 | 145 | 0
Oc1c(Br)cc(Br)cc1CN1CCN(Cc2ccccc2)CC1 | 1.9µM | 0 | 0 | 0 | 0 | -
N=c1c2c(n(Cc3ccc(Cl)cc3Cl)c3c1CCC3)CCCC2 | 0.19µM | 0 | 0 | 0 | 0 | -
NS(=O)(=O)c1ccc(CCNC(=O)CSc2ncnc3ccccc23)cc1 | 0 | 0 | - | 0 | 0 | 0
Cc1ccc(S(=O)(=O)N2CCN(C(=O)CSc3ncc(C(F)(F)F)cc3Cl)CC2)cc1 | ? | 35µM | 0 | 0 | 0 | ?
COc1cc(C(=O)Nc2ccc3c(c2)C(=O)N(CCC(=O)O)C3=O)cc(OC)c1OC | 0 | 0 | 0 | 0 | 0 | -
C#CCSc1nnnn1-c1cccc(Cl)c1 | 0 | 0 | 0 | 0 | 0 | 0
Cc1ccc(-c2noc(C3CCCN(S(=O)(=O)c4ccc5ccccc5c4)C3)n2)o1 (stereo unspecified) | - | 40µM | 0 | 0 | 0 | ?
O=C(c1cc(-c2cccc(Cl)c2)on1)N1CCN(c2ccccc2)CC1 | 0 | 0 | 0 | 0 | 0 | 0
Cc1nn(-c2ccccc2)cc1/C=N/NC(=O)c1cccs1 | 0 | 0 | 0 | 44.3 | 102.3 | 0
CCc1ccc(/C=N/NC(=O)c2c[nH]c3ccccc23)s1 | 0 | 0 | 0 | 49 | 91 | ?
COc1ccc(Nc2nc(N)nc(CSc3nccn3C)n2)cc1 | 0 | 0 | 0 | 35.9 | 73.2 | 0
O=C(C1Cc2ccccc2CN1S(=O)(=O)c1ccc(F)cc1)N1CCCCC1 (stereo unspecified) | 0 | 0 | 0 | 0 | 0 | -
Cc1cccc(C(=O)NNC(=O)c2ccc(NS(=O)(=O)c3cccs3)cc2)c1C | 0 | 0 | - | - | - | 0
COc1ccc(C2C(Oc3ccccc3)C(=O)N2c2cc(C)ccc2C)cc1OC (stereo unspecified) | 0 | 0 | 0 | 0 | 0 | 0
COc1ccccc1C(=O)NC(=S)Nc1ccc(Cc2ccncc2)cc1 | ? | 0 | 0 | 20 | 42 | 0
Cc1ccc(Nc2ncnc3sc4c(c23)CCC(C)C4)cc1C (stereo unspecified) | - | 0 | - | - | - | -
Cc1ccc2cc(CN(c3ccccc3C)S(=O)(=O)c3ccccc3)c(=O)[nH]c2c1 | 0 | 0 | 0 | 0 | 0 | ?
CC1CCCC(NC(=O)C2CCN(S(=O)(=O)N3CCCCC3)CC2)C1C (stereo unspecified) | ? | 0 | - | 0 | 0 | ?
O=C(Nc1ccc(F)cc1F)c1cc(-c2ccccc2O)no1 | - | 0 | - | - | - | -
COc1ccc(NC(=O)COC(=O)C2CC(=O)N(CCc3ccc(OC)c(OC)c3)C2)cc1Cl (stereo unspecified) | ? | 0 | - | - | - | 0
c1ccc2c(c1)CCc1c-2nc2ccccc2c1N1CCOCC1 | 14.7µM | 0 | 0 | 0 | 0 | ?
COc1ccc2c3c(c(=O)oc2c1)C1O[C@](CCCCN2C(=O)c4ccccc4C2=O)(Cc2cc(OC)c(OC)cc21)O3 | 1.51µM | ? | ? | 0 | 0 | 0[5.75 µM]
COC(=O)c1sc(N)c(C(=O)OC)c1COC(=O)CNS(=O)(=O)c1ccc(C)c(C)c1 | ? | 0 | 0 | 0 | 0 | ?
O=C(NCCCc1nc2ccccc2[nH]1)c1ccc(F)cc1 | 0 | 0 | - | 0 | 0 | 10.4µM
Cc1cc(C)cc(-n2ccn(Cc3ccc(F)cc3)c(=O)c2=O)c1 | - | 0 | - | - | - | -
CSc1nnc(N2C(=O)C(O)=C(C(=O)c3ccc(C)o3)C2c2ccc(C)cc2)s1 (stereo unspecified) | 0 | ? | 0 | 35 | 95 | 0

Screening results: PubChem BioAssay, National Center for Advancing Translational Sciences (NCATS)
